High-throughput results as filed in PubChem.
Rows were chosen to be rich in hits. Some 7.3% of all compounds tested hit in one or more screens of this group.
SNCA expr inhib: Primary qHTS assay for inhibitors of alpha-synuclein gene (SNCA) expression; HEK-293 SNCA-luciferase knock-in, luminescence, 24 h; Potency, µM (top dose mostly 57.2 µM), actives largely listed as inhibitors; 140,000 compounds, 0.17% hits; AID 1671194, 2021; note: nearly all actives have a fitted effect of over 45% in size
HEK293 tox: Cytotoxic Profiling in HEK 293 Cell Line of Diverse Libraries Using Quantitative High-Throughput Screening; HEK 293 viability, ATP luminescence (CellTiter-Glo), 48-72 h; Potency, µM (titrated, usually from 115 µM), actives largely listed as inhibitors; AID 1345083, 2018; 94,000 compounds, 6.6% hits; note: nearly all actives have a fitted effect of over 60% in size
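HEK 293 seeded at 250 cells/well receive compound via pintool. After 48 or 72 hr at 37 degree Celsius, 5% CO2 and 95% humidity, CellTiter-Glo is dispensed and luminescence read following 10 min at room temperature.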
IP6K1 inhibitor: Primary qHTS assay for small molecule inhibitors of Inositol hexaphosphate kinase 1 (IP6K1); Inositol hexakisphosphate kinase 1 (Homo sapiens), Q92551; IP6K1 kinase, ADP-Glo luminescence, 2 h; stronger effect = lower value; activity change, % (series mostly up to about 58 µM); 140,000 compounds, 0.81% hits; AID 1645851, 2021; in the data active = activity change below about -25%
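ADP-Glo luminescence measures ADP made by human IP6K1 during a 2 h RT reaction with ATP/IP6 (mix at 1.3 mM/130 uM); top library doses 57.5 and 19.1 uM final.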
FLuc inh: Firefly luciferase inhibition profiling of diverse chemical library using quantitative high-throughput screening; purified P. pyralis luciferase, luminescence, biochemical; Potency, µM (titrated, usually from 115 µM), hits mostly inhibitors; 76,000 compounds, 2.5% hits; AID 1347043, 2019; note: nearly all actives have a fitted effect of over 65% in size
Target sequence (P08659 whole entry, looked up): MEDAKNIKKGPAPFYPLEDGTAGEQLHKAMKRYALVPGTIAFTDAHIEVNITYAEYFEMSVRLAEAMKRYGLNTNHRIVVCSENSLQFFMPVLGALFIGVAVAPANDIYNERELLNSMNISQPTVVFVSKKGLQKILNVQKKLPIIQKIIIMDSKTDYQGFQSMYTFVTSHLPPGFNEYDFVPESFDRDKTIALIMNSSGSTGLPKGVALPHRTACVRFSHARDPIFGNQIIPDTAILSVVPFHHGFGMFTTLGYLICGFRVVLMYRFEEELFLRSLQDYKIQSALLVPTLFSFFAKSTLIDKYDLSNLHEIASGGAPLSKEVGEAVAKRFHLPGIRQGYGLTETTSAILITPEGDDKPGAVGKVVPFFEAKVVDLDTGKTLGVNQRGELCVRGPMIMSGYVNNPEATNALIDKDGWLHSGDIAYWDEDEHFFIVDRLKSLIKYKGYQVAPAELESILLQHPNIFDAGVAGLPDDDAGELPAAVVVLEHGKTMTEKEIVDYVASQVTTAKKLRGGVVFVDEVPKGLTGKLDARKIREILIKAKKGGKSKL
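Purified P. pyralis luciferase (10nM final) in 50mM Tris acetate pH 7.5, 10mM Mg acetate, 0.01% Tween-20, 0.05% BSA with 10uM D-luciferin and 10uM ATP. Compounds titrated qHTS. Luminescence imaged on CCD.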
NIH3T3 tox: Cytotoxic Profiling in NIH 3T3 Cell Line of Diverse Libraries Using Quantitative High-Throughput Screening; NIH 3T3 viability, CellTiter-Glo ATP luminescence, 48-72 h; Potency, µM (titrated, usually from 96.7 µM), most hits filed as inhibitors; 94,000 compounds, 4.3% hits; AID 1345082, 2018; note: nearly all actives have a fitted effect of over 55% in size
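ATP-dependent luminescence (CellTiter-Glo) served as the viability signal for NIH 3T3 cells treated with compound for 48 or 72 hr at 37 °C.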
HEK293 viab: GF-AFC viability counterscreen for inhibitors of alpha-synuclein gene (SNCA) expression; AID 1671193, 2021; HEK-293-SNCA-luc viability, GF-AFC fluorescence, 24 h; 150,000 compounds, 0.12% hits; Potency, µM (highest dose often 57.1 µM), actives largely listed as cytotoxic; note: nearly all actives have a fitted effect of over 30% in size
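HEK-293-SNCA-luc cells (1500/well) plated 24 h, then exposed 24 h to a dilution series; GF-AFC added 30 min at 37C, fluorescence 405/540 nm; normalised to medium-only and DMSO wells, Hill fit.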
Large screens that a line does not name were inactive; ! = not active in a repeat. Unless noted, calls come from the whole dose curve; as a rule, active = well fitted curve in the direction sought with a large enough effect; inconclusive = small, poorly fitted or top-dose-only effect, or another doubt; inactive = no such curve, though single readings can be large; an effect the other way counts as inactive or inconclusive.

CCS(=O)(=O)c1ncc(CN(C)Cc2ccc3nonc3c2)n1CCc1ccccc1	HEK293 tox 22µM
O=S(=O)(NC1CCN(c2cc(N3CCOCC3)cnn2)C1)c1ccccc1 (centres undefined)	none (no result: FLuc inh)
Cc1cc(C)c(NC(=O)Cn2c(=O)n(Cc3ccc(C(=O)NCc4ccco4)cc3)c(=O)c3sccc32)c(C)c1	SNCA expr inhib 25µM, HEK293 viab inconclusive (no result: HEK293 tox, FLuc inh, NIH3T3 tox)
O=C(c1ccccc1F)N1CCC2(C1)C(=O)N(CCc1ccccc1)c1ccccc12 (centres undefined)	HEK293 tox 40µM, NIH3T3 tox inconclusive
Cc1ccc(C(=O)NC2CCN(CCn3nc4n(c3=O)CCCC4)C2)cc1 (centres undefined)	none (no result: SNCA expr inhib, FLuc inh, HEK293 viab)
O=C(NCCN1CCOCC1)C1CCCN(c2ccnc3ccnn23)C1 (centres undefined)	none (no result: FLuc inh)
COc1cccc(-c2cc(C(=O)Nc3ccc(F)cc3)[nH]n2)c1	none (no result: HEK293 tox, FLuc inh, NIH3T3 tox)
O=C(Cn1c(=O)oc2ccccc21)N1CCCC(Cc2noc(-c3ccccc3)n2)C1 (centres undefined)	HEK293 tox inconclusive, FLuc inh 40µM, HEK293 viab inconclusive
COc1ccc(OC)c(-c2cnc3[nH]cc(CC(=O)NCc4cccnc4)c3c2)c1	HEK293 tox inconclusive, NIH3T3 tox inconclusive
COc1ccc(OC)c(S(=O)(=O)N2CCOCCNC(=O)[C@@H]3CCC[C@@H]32)c1	none
O=C(Nc1nc2ccc(F)cc2s1)c1nc(S(=O)(=O)Cc2ccccc2)ncc1Cl	SNCA expr inhib inconclusive, IP6K1 inhibitor -40, HEK293 viab 32µM (no result: HEK293 tox, FLuc inh, NIH3T3 tox)
COc1ccc(CCC(=O)N2C[C@@H](Oc3cccnc3)C[C@H]2C(=O)N2CCOCC2)cc1	none (no result: FLuc inh)
COc1cccc(Nc2cc3c(cn2)CN(Cc2ccncc2)CCN3)c1	HEK293 tox inconclusive, FLuc inh inconclusive, NIH3T3 tox inconclusive
Cc1nc(CN2Cc3nc(-c4ccc(Cl)cc4)ccc3OCC2=O)cs1	HEK293 tox inconclusive, NIH3T3 tox inconclusive
COCCN1CCOc2nc(-c3ccc(Oc4ccccc4)cc3)ncc2C1=O	HEK293 tox 56µM, FLuc inh 22µM, NIH3T3 tox inconclusive
Cc1cccc(C(=O)N2CC(Oc3ccc(-c4noc(C5CCOCC5)n4)cc3)C2)c1	HEK293 tox inconclusive, NIH3T3 tox inconclusive (no result: FLuc inh)
Cc1noc(C)c1CC(=O)NC1CCCc2c1[nH]c1ccccc21 (centres undefined)	HEK293 tox inconclusive, NIH3T3 tox 40µM
O=C1Cc2c(-c3ccc(C(=O)N4CCOCC4)cc3)n[nH]c2CN1Cc1ccccc1	HEK293 tox inconclusive, NIH3T3 tox inconclusive
C#CCNC(=O)C1CCCN(Cc2cccc(-c3ccsc3)c2)C1 (centres undefined)	HEK293 tox inconclusive, NIH3T3 tox inconclusive (no result: SNCA expr inhib, FLuc inh, HEK293 viab)
CC1(C(=O)NCC2CC2)CCCc2cnc(Nc3ccccc3)nc21 (centres undefined)	SNCA expr inhib inconclusive, HEK293 tox inconclusive, NIH3T3 tox inconclusive
Cc1ccc(-c2noc([C@@H]3C[C@@H](O)CN3C3CCCCC3)n2)cc1F	FLuc inh 50µM
C[C@H]1CN(C(=O)C2CCCC2)C[C@@H]1c1nc(-c2ccccc2)no1	HEK293 tox inconclusive, FLuc inh inconclusive, NIH3T3 tox 32µM
Cc1ccc(Nc2ccnc(N3CCCC(C(=O)NCc4ccc5c(c4)OCO5)C3)n2)cc1 (centres undefined)	SNCA expr inhib inconclusive, HEK293 tox 7.94µM, NIH3T3 tox 12.6µM (no result: FLuc inh)
c1ccc(-c2nnc3ccc(NC4CCC4)nn23)nc1	NIH3T3 tox inconclusive
CC(C)NC(=O)c1nc2cccnc2n(CCc2ccccc2)c1=O	HEK293 tox 20µM, NIH3T3 tox inconclusive (no result: FLuc inh)
CO[C@H]1C(=O)N(C2CCN(S(=O)(=O)c3c(C)noc3C)CC2)[C@H]1c1ccncc1	none
COc1ccc(-n2nc(C3CCN(Cc4ccccc4)CC3)[nH]c2=O)cc1	HEK293 tox inconclusive, NIH3T3 tox inconclusive
CC1=C[C@@H](CNC(=O)c2ccco2)[C@H](C(C)C)C[C@H]1CC(=O)N(C)Cc1ccccc1	HEK293 tox inconclusive, NIH3T3 tox 100µM, HEK293 viab inconclusive
COc1ccc(CN2Cc3[nH]nc(-c4ccc(CO)cc4)c3CC2=O)cc1	NIH3T3 tox inconclusive
CN1C(=O)C2(CCN(C(=O)c3cccc(Br)c3)C2)c2ccccc21 (centres undefined)	HEK293 tox 35µM, NIH3T3 tox inconclusive
O=C(C1CCCN(Cc2cccc(-c3cccs3)c2)C1)N1CCCC1 (centres undefined)	HEK293 tox 70.8µM, NIH3T3 tox inconclusive (no result: FLuc inh)
COc1ccc(C(=O)N2CCCC(c3noc(COc4ccccc4F)n3)C2)cc1OC (centres undefined)	SNCA expr inhib inconclusive, HEK293 tox inconclusive, NIH3T3 tox inconclusive
CCC(=O)N1CCN(c2nc3c(s2)CC(C(=O)Nc2ccc(F)cc2C)CC3)CC1 (centres undefined)	HEK293 tox inconclusive
CSc1ccc(NC(=O)Nc2cccc(-c3ccc(N4CCOCC4)nn3)c2)cc1	HEK293 tox inconclusive, FLuc inh 0.56µM, NIH3T3 tox inconclusive
Cc1csc(NC(=O)c2nc3c(o2)CCN(Cc2c(C)noc2C)CC3)n1	FLuc inh 63.1µM, NIH3T3 tox 50.1µM
O=C(c1ccccc1)N1CCc2sc(C(=O)N3CCN(c4ccccn4)CC3)cc2C1	HEK293 tox inconclusive
COc1ccc(-c2cn3c(n2)CO[C@@H](CNS(C)(=O)=O)C3)cc1	FLuc inh 56µM
COCc1cccc(-c2n[nH]c3c2CC(=O)N(CC2CCOCC2)C3)c1	NIH3T3 tox inconclusive
